Hits are enriched below; roughly 7.3% of the tested compounds scored in any of these assays.
FLuc modulator = inhibits or activates purified firefly luciferase, miR-21 counter-screen; Potency, µM (doses to about 57.5 µM), hits mostly inhibitors; P08659; purified FLuc, Km substrates, luminescence inhibition; actives 6.9% (n = 360,000); further: nearly all actives have a fitted effect of over 55% in size
Target sequence (P08659 whole entry, looked up): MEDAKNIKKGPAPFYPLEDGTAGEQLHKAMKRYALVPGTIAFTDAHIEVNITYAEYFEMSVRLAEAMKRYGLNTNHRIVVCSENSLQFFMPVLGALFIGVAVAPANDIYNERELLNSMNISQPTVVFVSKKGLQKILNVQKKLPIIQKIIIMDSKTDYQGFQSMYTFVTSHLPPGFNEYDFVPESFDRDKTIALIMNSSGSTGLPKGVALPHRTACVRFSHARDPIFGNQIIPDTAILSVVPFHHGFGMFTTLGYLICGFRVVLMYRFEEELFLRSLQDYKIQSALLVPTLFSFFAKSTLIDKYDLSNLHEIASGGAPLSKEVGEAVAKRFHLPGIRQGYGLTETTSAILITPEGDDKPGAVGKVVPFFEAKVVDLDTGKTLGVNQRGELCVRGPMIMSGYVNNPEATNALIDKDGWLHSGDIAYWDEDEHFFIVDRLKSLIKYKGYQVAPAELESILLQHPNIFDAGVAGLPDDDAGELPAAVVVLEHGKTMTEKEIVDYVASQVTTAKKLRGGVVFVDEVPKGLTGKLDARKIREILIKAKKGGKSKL
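Biochemical qHTS of compounds, final roughly 60 µM downward over six points, against 10 nM purified firefly luciferase using Km concentrations of substrates (10 uM D-luciferin, 10 uM ATP) in Tris acetate pH 7.5 buffer; luminescence output.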
SMN2 splice up = SMN2 splice variant enhancement. HEK293 SMN2-luciferase splicing reporter, luminescence, 30-36 h. Potency, µM (series often up to 46.1 µM), most hits filed as activators. actives 2.8% (n = 210,000). AID 1458; further: nearly all actives have a fitted effect of over 55% in size
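HEK293 cells carry an SMN2 […]–luciferase reporter in which exon 7 inclusion puts luciferase in frame. Cells were plated 10-12 h before compound addition, then incubated 30-36 h at 37C. ONE-Glo luminescence was read; sodium butyrate at 4.5 mM final served as control.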
NPC1 prom act = activators of NPC1 promoter; Huh7 NPC1 promoter luciferase reporter, 24 h; Potency, µM (doses to about 9.22 µM), most hits filed as activators; actives 2.4% (n = 320,000); further: nearly all actives have a fitted effect of over 60% in size
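In 1536-well qHTS, Huh7 cells harboring an NPC1 promoter–luciferase construct received compound for 24 h; activation was quantified by luminescence following luciferase reagent addition.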
Rab9 prom act = Rab9 promoter activation; Huh7 Rab9 promoter-luciferase reporter, luminescence, 24 h; actives 2.8% (n = 320,000); Potency, µM (titrated, usually from 9.22 µM), hits mostly activators; AID 485297; further: nearly all actives have a fitted effect of over 60% in size
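Steps: seed 1500 Huh7 Rab9-luc cells per well, rest 2 h at 37 °C; add compound in DMSO; incubate 24 h; add luciferase reagent, 10 min ambient; read luminescence.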
Luc counter = counter-screen: inhibitors of Kinase-Glo firefly luciferase | Q27757 | Kinase-Glo luciferase, ATP luminescence, 8 min | Potency, µM (highest dose often 38.3 µM), most hits filed as inhibitors | actives 0.28% (n = 200,000) | AID 1379; further: nearly all actives have a fitted effect of over 60% in size
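Recombinant Kinase-Glo luciferase, 10 uM ATP (linear range), luciferin; imidazole pH 7.2 / KCl / MgCl2 / Tween / BSA buffer; 8 min RT; luminescence.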
A number is an active result; i = inactive; ? = inconclusive; nt = no result given; [ ] = another dose, or the depositor's remark. The call rests on the fitted dose curve; in most records, active means well fitted curve in the direction sought with a large enough effect; inconclusive means small, poorly fitted or top-dose-only effect, or another doubt; inactive means no such curve, though single readings can be large; an effect the other way counts as inactive or inconclusive.

SMILES	FLuc modulator	SMN2 splice up	NPC1 prom act	Rab9 prom act	Luc counter
COc1ccc(CNC(=O)c2ccc(CNS(=O)(=O)c3ccc(F)cc3)cc2)cc1	i	nt	nt	nt	nt
N#C/C(=C\c1ccc(N2CCOCC2)cc1)c1ccccc1	?	3.2µM	2.8µM	1µM	i
COc1ccc(NCc2nnc3n2CCCCC3)c(OC)c1	i	nt	nt	nt	nt
Cc1cc(C)nc(SCC(=O)c2cc3ccccc3oc2=O)n1	i	i	i	i	i
O=c1c(-c2ccc(O)cc2)coc2cc(OC3OC(CO)C(O)C(O)C3O)ccc12 (stereo not drawn)	?	?	3.2µM	?	i
Cc1cc(N2CCOCC2)nc2ccc(NC(=O)CCC(=O)N3CCN(c4ccc(F)cc4)CC3)cc12	19µM	nt	i	?	nt
Cc1ccc2c(Cl)c(C(=O)NC3CC3)sc2c1	4.8µM	nt	2µM	4µM	nt
Cc1ccc(-c2cc3c(nn2)-c2ccccc2C3=O)cc1	0.0757µM	nt	?	?	nt
Cc1ccc2[nH]c3c(c2c1)CCc1cn[nH]c1-3	11µM	i	?	?	i
CCc1ccc(NC(=O)Cn2c(=O)n(CCc3ccccc3)c(=O)c3sc4ccccc4c32)cc1	i	i	nt	nt	nt
Nc1c(-c2nc(-c3cccs3)no2)nnn1-c1cccc(Cl)c1	i	nt	nt	nt	nt
Cc1ccnc(SCC(=O)c2cccs2)n1	?	?	3.5µM	3.2µM	i
COc1cccc(NC(=O)c2ccc(CNS(=O)(=O)c3ccc4c(c3)C(C)(C)C(=O)N4C)cc2)c1	i	nt	nt	nt	nt
O=[N+]([O-])c1ccccc1NCCNc1ncc(C(F)(F)F)cc1Cl	i	?	i	i	i
N#C/C(=C\c1ccc(Sc2ccc(Cl)cc2)o1)c1nc2ccccc2[nH]1	i	i	i	i	i
O=C1C=C(Nc2ccc(O)cc2)C(=O)c2ccccc21	5.4µM	nt	i	?	nt
CS(=O)(=O)Nc1ccc(C(=O)NCCc2ccccc2)cc1	?	11µM	?	2µM	i
CCc1cc2c(cc3c(=O)n(CC(=O)N4CCC(C)CC4)nc(CC)n32)s1	i	i	nt	nt	nt
Cc1ccc(Cn2c(CN3CCC(C(=O)NCc4cccnc4)CC3)cc3ccccc32)cc1	i	nt	nt	nt	nt
CCOC(=O)c1ccc(-c2nnc(-c3ccc(Cl)cc3Cl)o2)cc1	i	3.5µM	0.63µM	0.5µM	i
COc1cc(/C=N/NC(=O)CN2CCCCC2)ccc1OCc1ccc(Br)cc1	15µM	10µM	i	i	i
Cc1nnc(N2CCN(C(=O)NC(C)C)CC2)c2nn(-c3ccccc3)c(C)c12	i	nt	nt	nt	nt
Cc1nn(-c2ccccc2)c2sc(-c3nnc(SCC(=O)O)o3)cc12	?	i	i	?	i
N/C(=N\OC(=O)c1ccco1)c1cccc([N+](=O)[O-])c1	24µM	nt	i	i	i
O=C(OCC(=O)N1CCc2ccccc21)c1ccccc1[N+](=O)[O-]	0.15µM	nt	0.79µM	0.63µM	nt
SMILES	FLuc modulator	SMN2 splice up	NPC1 prom act	Rab9 prom act	Luc counter
COc1ccc(OC)c(/C(C)=N/Nc2ccc(C(=O)O)cc2)c1	i	nt	i	i	nt
COc1ccccc1CNC(=O)CCC1N=C2c3ccccc3N=C(SCC(=O)Nc3ccc(F)cc3)N2C1=O (stereo not drawn)	i	nt	nt	nt	nt
Clc1nc(Nc2ccccc2)nc(Nc2ccccc2)n1	23.9µM	i	i	i	i
CCc1ccccc1NC(=O)CSc1ncc2c(n1)-c1ccccc1N(C)S2(=O)=O	i	nt	nt	nt	nt
Cc1cc(N/N=C/c2ccco2)c2ccccc2n1	i	i	i	i	i
Cc1ccnc(NC(=S)NC(=O)c2ccco2)c1	12µM	i	2µM	2µM	i
Cc1cc2n(n1)C(c1ccc(N(C)C)cc1)Nc1ccccc1-2 (stereo not drawn)	30µM	i	i	i	i
Cc1ccc(C(=O)N/N=C\c2ccncc2)s1	?	nt	i	i	nt
COc1ccccc1CNC(=O)Cn1c(=O)nc(-c2ccccc2)c2ccccc21	i	nt	nt	nt	nt
COc1ccccc1CCc1nnc(CCC(=O)N(C)Cc2cccc3cnccc23)o1	12µM	nt	4µM	2.8µM	i
CC1(C(=O)NCCN2CCOCC2)C=CCN1C(=O)c1ccccc1 (stereo not drawn)	24µM	?	i	i	i
COc1ccc(/C=C/C(=O)NCCSCc2ccco2)cc1	17µM	i	i	i	i
CN(C)c1ccc(CNC(=O)c2ccc(NC(=O)c3nsc4ccccc34)cc2)cc1	2.7µM	nt	nt	nt	nt
Fc1ccccc1-c1nc2ccccc2[nH]1	9.5µM	nt	3.5µM	1.8µM	?
O=C(/C=C/c1ccc[nH]1)c1ccc(F)cc1	12µM	?	i	i	i
Cc1ccc(C(=O)NN2CCOCC2)cc1[N+](=O)[O-]	i	nt	i	i	nt
O=C(N/N=C/c1ccc(O)cc1O)c1cc(-c2ccccc2)n[nH]1	nt	nt	nt	nt	i
CC(C)(C)C(=O)NC(=S)Nc1ccccn1	i	i	i	i	i
COc1cc(OC)c(OC)cc1/C=C1/Cc2ccccc2C1=O	i	nt	i	i[1.84 µM]	nt
CCc1nnc2c3ccccc3nc(Nc3ccc(C(C)=O)cc3)n12	i	nt	nt	nt	nt
Nc1nc(CSc2ccccn2)nc(Nc2ccccc2)n1	9.5µM	11µM	2.8µM	1.4µM	i
CCN1CCN(/C=N/c2nc3c(s2)CCCC3)CC1	1.3µM	i	?	?	i
Cc1ccc(NC(=O)Cn2nnc(C(=O)NCc3ccc4c(c3)OCO4)c2N)cc1Cl	i	nt	nt	nt	nt
CCCCC[C@]12Cc3ccccc3C(O1)c1c(cc(C)oc1=O)O2	i[11.5 µM]	nt	i[1.84 µM]	i[1.84 µM]	nt
CCCC(=O)N1CCN(c2nc3ccccc3s2)CC1	7.57µM	nt	1.41µM	1.12µM	nt
SMILES	FLuc modulator	SMN2 splice up	NPC1 prom act	Rab9 prom act	Luc counter
Cc1ccsc1CCNC(=O)C1CCC(=O)N(CCc2cccc(F)c2)C1 (stereo not drawn)	21µM	nt	2.8µM	2.5µM	nt
C[N+](C)(C)c1ncnc2c1ncn2[C@@H]1CCCCO1	nt	i[9.22 µM]	nt	nt	i[7.66 µM]
Cc1cc(N2CCOCC2)nc2ccc(NC(=O)CCC(=O)N3CCCC(C)C3)cc12 (stereo not drawn)	21µM	13µM	4µM	?	i
CCN(CC)S(=O)(=O)c1ccc2c(c1)N(CC(=O)N1CCN(c3cccc(C(F)(F)F)c3)CC1)C(=O)CO2	i	nt	nt	nt	nt
O=C(CSc1nc2cccnc2n1Cc1ccccc1)NCc1ccco1	i	i	i	i	i
COc1cc(/C=C/c2ccc3cccc(O)c3n2)cc(OC)c1OC	?	nt	i	i	nt
C/C(=N\NC(=O)c1ccc(NS(=O)(=O)c2cccs2)cc1)c1ccc(C(C)(C)C)cc1	12µM	?	i	i	i
Clc1ccc(-c2cn3c(n2)CCC3)cc1	12µM	i	2.2µM	?	i
O=C(O)c1cc(-c2ccc3c(c2)OCO3)nc2ccccc12	8.5µM	i	i	i	i
Cc1ccc(N=Cc2c(O)c3ccccc3oc2=O)cc1F	1.7µM	nt	i	i	nt
O=C(OCC(=O)N1CCOCC1)c1ccccc1Cc1ccccc1	9.5µM	11µM	1.6µM	3.2µM	i
